# Shiga inhibitor: blocks Shiga toxin action in Vero cells | inhibition, % at 38.7 µM | hit rate 9.2% among 290,000 | AID 2315 | Vero cells, Shiga toxin protein synthesis inhibition reporter; in the data active = inhibition mostly above about 28%, no sharp cut-off; inactive = mostly below about 43%; note: 0% is about no effect
# Pf growth 48h: P. falciparum growth inhibition at 48 hours (one generation). Potency, µM (titrated, usually from 28.7 µM), for inactives: at the highest dose activity change, negative = inhibition, most hits filed as inhibitors. hit rate 5.9% among 310,000. AID 504832. P. falciparum luciferase growth in erythrocytes, 48 h; active = well fitted inhibition curve with a large enough effect; inconclusive = small, poorly fitted or top-dose-only effect, or another doubt; inactive = no such curve, though single readings can be large or run the other way; note: potency is the fitted concentration of half-maximal effect; % is set by controls: 0 for no effect and ±100 for the full control effect
#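 Cell-based growth assay: transgenic P. falciparum expressing firefly luciferase, cultured in red cells within RPMI 1640 containing 0.5% w/v Albumax, 24 mM bicarbonate and gentamycin. A drop in luciferase activity indicates inhibition.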
# SARS PLpro yeast: SARS-CoV PLP inhibition in yeast; S. cerevisiae expressing SARS-CoV PLpro, growth rescue; Potency, µM (series often up to 32.9 µM), without a hit: at the highest dose activity, positive = growth rescue, most hits filed as activators; hit rate 0.19% among 330,000; AID 485353; note: potency is the fitted concentration of half-maximal effect; 0% is about no effect; nearly all actives have a fitted effect of over 55% in size
# NS1 inh: influenza NS1 inhibition. Potency, µM (top dose mostly 46.1 µM), without a hit: top-dose activity, positive = more growth. hit rate 0.4% among 270,000. AID 2326; note: potency is the fitted concentration of half-maximal effect; actives are rising curves; nearly all actives have a fitted effect of over 50% in size
#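 Compounds were scored for reversing the slow growth caused by influenza A NS1 in S. cerevisiae, measured by optical density at 600 nm. Assay medium contained 2% galactose at pH 6.0; NS1-free yeast of the same strain were the positive control.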
# Cycloheximide cs: counter-screen hit for Shiga toxin inhibitors, cycloheximide. AID 2314. cell reporter, cycloheximide protein synthesis inhibition counterscreen. max response, %. hit rate 12% among 300,000; in the data active = max response mostly above about 13%, no sharp cut-off; inactive = mostly below about 14%; note: read at 38.3 µM for the half of the compounds with a filed dose; 0% is about no effect
# Pf growth 96h: P. falciparum growth inhibition at 96 hours; P. falciparum luciferase reporter growth, 96 h; Potency, µM (top dose mostly 28.7 µM), for inactives: top-dose activity change, negative = inhibition, most hits filed as inhibitors; hit rate 6.9% among 320,000; AID 504834; active = well fitted inhibition curve with a large enough effect; inconclusive = small, poorly fitted or top-dose-only effect, or another doubt; inactive = no such curve, though single readings can be large or run the other way; note: potency is the fitted concentration of half-maximal effect; % is set by controls: 0 for no effect and ±100 for the full control effect
#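 P. falciparum expressing integrated firefly luciferase grown in erythrocytes (2% hematocrit, 0.05% parasitemia final) with compounds for 96 hours at 37 C, 5% CO2. Growth inhibition read as loss of luminescence after adding luciferase detection reagent.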
# * = called active by the depositor; ? = inconclusive; nt = no result given. An excerpt weighted towards active compounds, which were near 21% of everything screened. Unless noted, calls come from the whole dose curve.
SMILES,Shiga inhibitor,Pf growth 48h,SARS PLpro yeast,NS1 inh,Cycloheximide cs,Pf growth 96h
CCN(CC)CCC(c1cc(OC)c(OC)c(OC)c1)c1c(O)cc(OC)cc1OC (stereo not given),16,3.3µM*,1%,-3%,-4,2.9µM*
CO[C@]1(NC(=O)CSCC#N)C(=O)N2C(C(=O)O)=C(CSc3nnnn3C)CS[C@H]21,nt,5%,nt,nt,nt,-15%
Cc1ccccc1-c1cc(C(=O)NCc2ccc3c(c2)OCO3)n(CC2CC(c3cccnc3)=NO2)n1 (stereo not given),nt,?,-1%,nt,nt,4.1µM*
O=C(COc1ccccc1)Nc1ccc2oc(=O)ccc2c1,52*,42%,-1%,-10%,23*,24%
Cn1c(O)c(C=Nc2ccc(Br)cc2)sc1=O,80*,51%,-1%,nt,45*,114%
COc1ccc(/C=C/C(=O)Oc2cccc(/C=N/NC(=O)c3cccc(F)c3)c2)cc1,129*,71%,-20%,8%,95*,231%
COc1ccc(S(=O)(=O)NNC(=O)C2COc3ccccc3O2)cc1[N+](=O)[O-] (stereo not given),nt,-3%,4%,nt,nt,-16%
Cc1cccc(NC(=S)NNC(=O)c2ccccc2OC(F)F)c1,15,-14%,-1%,-6%,9,nt
CC(C)OCCCN(C)C1CCN(S(=O)(=O)c2csc(C(N)=O)c2)CC1,4,12%,-6%,-3%,-1,?
COc1ccc(S(=O)(=O)N2CCOC2CNC(=O)C(=O)NCCCN2CCOCC2)cc1 (stereo not given),-4,-9%,-7%,8%,1,8%
Cc1ccc(NC(=O)NNC(=O)c2cc3ccccc3cc2O)cc1,-4,25%,0%,4%,-1,0%
CC(C)=CCC[C@](C)(OC1OC(COC2OCC(O)C(O)C2O)C(O)C(O)C1O)C1CC[C@]2(C)C1C(O)CC1[C@@]3(C)CCC(O[C@@H]4O[C@H](CO)C(O)C(O)C4O[C@@H]4OC(CO)C(O)C(O)C4O)C(C)(C)C3CC[C@]12C (stereo not given in full),nt,nt,-4%,nt,nt,nt
Clc1cc2c(nn1)Nc1ccccc1S2,39,50%,-1%,1%,11*,43%
Fc1cccc(Nc2cc(-n3cccn3)ncn2)c1,51*,206%,-4%,-6%,49*,80%
COCc1nnc(NC(=O)c2cccc(NC(=O)C(C)C)c2)s1,27*,89%,1%,3%,14*,-30%
COc1cc(CCN2C(=O)c3cccc4cccc(c34)C2=O)c(S(=O)(=O)N2CCCCCC2)cc1OC,5,?,3%,?,-3,2.3µM*
O=C(COC(=O)c1nc(Cl)c(Cl)c(Cl)c1Cl)c1ccc[nH]1,nt,21%,-13%,nt,nt,51%
O=C(Nc1ccc(-c2nc3ccccc3o2)cc1)c1cc(-n2cnnc2)ccc1Cl,56*,12µM*,16%,4%,23*,15µM*
C#CCOC(=O)Nc1cnccc1C(F)(F)F,-9,36%,-2%,-2%,-4,13%
COc1ccc(CN(C2CCCCC2C)S(=O)(=O)c2ccc(S(=O)(=O)N(C)C)cc2)cc1OC (stereo not given),-8,13µM*,7%,?,-1,?
Nc1nc(CSC(=S)N2CCN(c3ccccc3)CC2)nc(Nc2ccc(F)cc2)n1,-8,?,-21%,19%,8,12µM*
CC1C/C(=N\NC(=O)c2ccc(NS(=O)(=O)c3ccc(Br)cc3)cc2)CC(C)(C)C1 (stereo not given),17*,-14%,5%,19%,12,?
O=C(OCc1nnc(-c2ccccc2)o1)c1ccc2ccccc2n1,26*,29%,-11%,-31%,12*,23%
O=C(CCCSc1nc2ccccc2s1)NCc1ccc2c(c1)OCO2,-19,13%,9%,0%,17*,38%
Cc1ccc(C(=O)c2c[nH]c3c(F)cc(F)cc3c2=O)cc1,-8,1%,12%,2%,4,0%
SMILES,Shiga inhibitor,Pf growth 48h,SARS PLpro yeast,NS1 inh,Cycloheximide cs,Pf growth 96h
CC1CCN(c2oc(-c3ccccc3Cl)nc2C#N)CC1,99*,75%,-10%,-10%,37*,74%
O=C(NNC(=O)c1cccs1)c1ccc(Cl)c(Cl)c1,24,25%,-5%,-1%,-1,?
Cc1cccc(N/C=C/c2onc(C)c2[N+](=O)[O-])c1,89*,173%,nt,2%,31*,228%
Oc1ccc(Cl)cc1C1=Nc2ccccc2N=C(c2ccco2)C1,21,?,-7%,10%,-4,3%
CCCn1nnc(NC(=O)Cc2ccc(Cl)cc2)n1,17,-2%,5%,-7%,-2,-22%
CCN(CC)C(=O)C1CC(c2ccc(OC)cc2)=NO1 (stereo not given),82*,77%,-1%,-4%,40*,111%

# Assay outcomes from PubChem BioAssay.
